KinaseGlo FLuc: Counterscreen for Luciferase (Kinase-Glo TM) Inhibition; Luciferin 4-monooxygenase (Photuris pensylvanica), Q27757; Kinase-Glo luciferase, ATP luminescence, 8 min; Potency, µM (series often up to 38.3 µM), actives largely listed as inhibitors; hit rate 0.28% among 200,000; AID 1379, 2008; note: nearly all actives have a fitted effect of over 60% in size
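Luminescence was the read-out, taken after 8-minute incubation at ambient temperature. Luciferase turned over luciferin with 10 uM ATP in imidazole pH 7.2 buffer containing KCl, MgCl2, Tween 20 and BSA.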
RORgamma inh: qHTS for inhibitors of ROR gamma transcriptional activity; hit rate 5.4% among 310,000; Drosophila S2 Gal4-RORgamma UAS-luciferase reporter, 20 h; AID 2551, 2010; Potency, µM (series often up to 53.6 µM), most hits filed as inhibitors; note: nearly all actives have a fitted effect of over 60% in size
Target sequence (P51450 whole entry, looked up, the tested form may be a part): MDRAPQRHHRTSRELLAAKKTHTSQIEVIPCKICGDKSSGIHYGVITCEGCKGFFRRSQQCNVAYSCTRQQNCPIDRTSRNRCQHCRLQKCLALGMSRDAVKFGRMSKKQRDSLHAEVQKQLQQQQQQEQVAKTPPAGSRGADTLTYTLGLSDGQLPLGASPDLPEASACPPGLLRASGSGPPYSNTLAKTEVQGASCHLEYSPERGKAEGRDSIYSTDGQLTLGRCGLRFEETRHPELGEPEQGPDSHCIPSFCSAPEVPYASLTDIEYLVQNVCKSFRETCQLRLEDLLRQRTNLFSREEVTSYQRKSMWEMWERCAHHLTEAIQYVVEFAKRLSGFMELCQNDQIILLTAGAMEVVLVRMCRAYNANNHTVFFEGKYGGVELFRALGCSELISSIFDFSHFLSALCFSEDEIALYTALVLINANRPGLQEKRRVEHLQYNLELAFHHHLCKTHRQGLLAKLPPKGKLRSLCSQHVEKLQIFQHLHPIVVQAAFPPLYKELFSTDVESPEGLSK
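A Gal4/UAS one-hybrid system in insect cells: metallothionein-promoter Gal4–ROR gamma fusion plus Photinus luciferase reporter. Copper sulfate 700 uM final, 20 hr ambient incubation, luminescent detection after 10 min with reagent.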
Gal4-VP16 FLuc: VP16 counterscreen qHTS for inhibitors of ROR gamma transcriptional activity. Drosophila S2 Gal4-VP16 UAS-luciferase, luminescence, 20 h. Potency, µM (doses to about 53.6 µM), hits mostly inhibitors. hit rate 3.5% among 310,000. AID 2546, 2010;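 note: Gal4-VP16 expression switched on by copper sulfate through the metallothionein promoter; nearly all actives have a fitted effect of over 50% in size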
Each line names hits and unclear results; the compound was inactive in the other large screens. Most compounds without a hit are left out; they make up all but 6.2% or so of the library. Calls come from the whole dose curve; as a rule, active = well fitted curve in the direction sought with a large enough effect; inconclusive = small, poorly fitted or top-dose-only effect, or another doubt; inactive = no such curve, though single readings can be large; an effect the other way counts as inactive or inconclusive.

COc1ccc(-c2csc(NC(=S)NC(=O)c3cccs3)n2)cc1Br	RORgamma inh 4.5µM, Gal4-VP16 FLuc 11µM (no result: KinaseGlo FLuc)
Clc1ccc(Cn2ncc3c(N4CCCCC4)ncnc32)cc1	RORgamma inh inconclusive, Gal4-VP16 FLuc inconclusive
Cc1cc(N2CCN(c3nc(-c4ccc([N+](=O)[O-])cc4)cs3)CC2)c2ccccc2n1	RORgamma inh 10µM, Gal4-VP16 FLuc 13µM
COc1ccc(C(=O)NNC(=O)CN2CCN(c3nc(-c4ccccc4)cs3)CC2)cc1	none
CCc1nnc(NC(=O)CSc2nc(-c3ccccc3)c(-c3ccccc3)o2)s1	RORgamma inh inconclusive, Gal4-VP16 FLuc inconclusive
CCNc1nc(NC(C)CC)nc(ON=C(C)C)n1 (configuration not stated)	RORgamma inh 14µM
COC(=O)CSC1=NS(=O)(=O)c2ccccc21	none (no result: Gal4-VP16 FLuc)
CCOC(=O)C1CCN(C(=O)C(C)Oc2ccc(Br)cc2)CC1 (configuration not stated)	none
Cc1nc(NC(=O)c2ccc(Cl)cc2)sc1Cc1ccc2c(c1)OCO2	RORgamma inh inconclusive, Gal4-VP16 FLuc inconclusive
CCN(CC(=O)Nc1cccc(OC)c1)C(=O)C1CCN(C(=O)Nc2ccccc2)CC1	none
CCn1nnnc1SCC(=O)N1CCCc2ccccc21	none
COc1ccccc1CN1CCC2(CC1)CCN(C(C)=O)CC2	none
O=C1/C(=C/c2ccncc2)SC(=S)N1C1CCS(=O)(=O)C1 (configuration not stated)	RORgamma inh 11.2µM, Gal4-VP16 FLuc inconclusive
CC1(C)CC2(CC(c3ccccc3F)c3cc(Cl)c(O)cc3O2)NC(=S)N1 (configuration not stated)	RORgamma inh 11.2µM, Gal4-VP16 FLuc inconclusive
CCc1ccc(NC(=O)CSc2nnc(CNC(=O)c3cccs3)o2)cc1	none (no result: KinaseGlo FLuc)
CC(CN1CCCC1)C(=O)NN (configuration not stated)	none
COc1cccc(C(C(=O)NC2CCCC2)N(C(=O)CNC(=O)c2ccco2)c2cccnc2)c1 (configuration not stated)	none (no result: KinaseGlo FLuc)
COc1ccc(N(CC(=O)N/N=C/c2ccc3c(c2)OCO3)S(=O)(=O)c2ccc(NC(C)=O)cc2)cc1	none
O=C(N/N=C/c1ccc[nH]1)c1ccccc1O	RORgamma inh 1.26µM, Gal4-VP16 FLuc 5.62µM
CCOC(=O)/C(C#N)=C/c1cccc(F)c1	none
c1csc(-c2csc3nc(CN4CCOCC4)nc(NCc4ccc5c(c4)OCO5)c23)c1	RORgamma inh 17.8µM, Gal4-VP16 FLuc inconclusive
COc1cccc2nc(-c3cccs3)nc(NN3C(=O)C=C(C)C3=O)c12	RORgamma inh 6.31µM, Gal4-VP16 FLuc 5.01µM (no result: KinaseGlo FLuc)
Cc1ccc(N=N/C(=C\O)C(=O)c2ccc(Cl)cc2)cc1	Gal4-VP16 FLuc inconclusive
COCCNC(=O)CCn1nc(-c2ccc(C)cc2)ccc1=O	none (no result: KinaseGlo FLuc)
O=C(CCN1C(=O)/C(=C/c2ccccc2)SC1=S)Nc1ccccn1	none (no result: KinaseGlo FLuc)
CN(c1ccccc1)S(=O)(=O)c1ccc(NC(=O)c2ccccc2)cc1	RORgamma inh inconclusive
c1ccc(Nc2nc(NCC3CCCO3)c3ccccc3n2)cc1 (configuration not stated)	Gal4-VP16 FLuc inconclusive
CCCn1c(Nc2nc3ccccc3n2C)nc2ccccc21	none
COc1cc(/C=C/C(=O)O)ccc1OS(=O)(=O)c1cc(C)ccc1C	none
O=C(/C=C/c1cccs1)NC(=S)Nc1ccc(S(=O)(=O)Nc2ccccc2C(F)(F)F)cc1	none (no result: KinaseGlo FLuc)
COc1ccnc(CSC(N)=Nc2cccc(C(F)(F)F)c2)c1	RORgamma inh 6.3µM, Gal4-VP16 FLuc 13µM
Cc1c(Cl)cccc1NC(=S)NCCc1ccccn1	RORgamma inh 2.51µM, Gal4-VP16 FLuc 8.91µM (no result: KinaseGlo FLuc)

Source: PubChem BioAssay
